# About 79,000 compounds went through this panel and 15% of them were active in at least one assay; those are over-represented in the sample as a whole. Active and inactive are the calls of the source. Rule as the data show it: active = growth inhibition above about 70%; inactive = the rest. Where a SMILES comes first, the peptide text is derived from it. The star is where a group is joined. Trt = c1ccc(C(c2ccccc2)(c2ccccc2)*)cc1; OtBu = CC(C)(C)O*
# Assay: NCI Yeast Anticancer Drug Screen. Data for the sgs1 mgt1 strain (AID 161);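 also: 0% = growth of cultures given vehicle only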
# Conditions: S. cerevisiae sgs1 mgt1 strain, at 50.0 µM, active compounds read high
# Method in brief: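 Read-out: growth inhibition vs vehicle controls. Cells: mutant yeast strain deficient in DNA damage repair.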
row,Compound,growth inhibition
1,CCOC(=O)C(=N\Nc1cccc(C)c1C)/C(C)=N\NC(N)=S,75.8% (active)
2,CCN(CC)CCNc1ccc(C)c2oc3ccc(O)cc3c(=O)c12,81.5% (active)
3,O=C1C(C=NC(=S)c2ccccc2)=C(O)c2ccccc21,2.35% (inactive)
4,CCOC(=O)Cc1csc(/N=C\c2c(O)c3ccccc3oc2=O)n1,-10.9% (inactive)
5,CC(C)(CCCCC(C)(C)NCC1COc2ccccc2O1)NCC1COc2ccccc2O1 (stereo not drawn),96.8% (active)
6,O=C1OC(c2ccc(O)cc2)=C(c2ccccc2)C1c1ccccc1 (stereo not drawn),99.5% (active)
7,O=C(c1ccccc1)C(Br)CCCC(Br)C(=O)c1ccccc1 (stereo not drawn),96% (active)
8,CCC(c1ccc(O)cc1)C(O)(CC)c1ccc(O)cc1 (stereo not drawn),65.1% (inactive)
9,Cn1cnc2[nH]c(Cl)nc(=S)c21,-0.65% (inactive)
10,O=C(NCCN1CCCC1)c1cn2c(ccc3sc4ccccc4c(=O)c32)n1,46% (inactive)
11,CC(C)(C)OC(=O)CNC(=O)C(Cc1ccccc1)NC(=O)C(N)CSC(c1ccccc1)(c1ccccc1)c1ccccc1 (stereo not drawn) (H-Cys(Trt)-Phe-Gly-OtBu; configuration not given here),76.5% (active)
12,C/C(=N/NC(N)=S)C(CN(C)C)C(C1=C(O)c2ccccc2OC1)c1ccccc1 (stereo not drawn),78.3% (active)
13,O=C(CC(=O)c1ccccc1)CC(=O)c1ccccc1Br,6.6% (inactive)
14,O=C1OC2(c3ccccc31)c1cc(I)c(O)c(I)c1Oc1c2cc(I)c(O)c1I,99.6% (active)
15,Nc1cc(Cl)c2c(c1)Cc1ccccc1-2,84.8% (active)
16,C1=Cc2ccccc2/C1=C/c1ccccc1,88% (active)
17,Cc1ccc(C2=CC(=O)/C(=C\C(=O)c3ccc(Cl)cc3)O2)cc1,71.2% (active)
18,CC1(c2ccc(S(=O)(=O)c3ccccc3)cc2)OC(=O)C=CC1=O (stereo not drawn),99.5% (active)
19,CCCc1cc(-c2ccc(O)c(CCC)c2)ccc1O,99.5% (active)
20,CCOC(=O)N1c2ccc3ccccc3c2C=CC1C#N (stereo not drawn),96.6% (active)

row,Compound,growth inhibition
1,N#CNc1nc(N)c(-c2ccc(Cl)cc2)c(C(=O)Nc2ccc(Cl)c(Cl)c2)n1,-8% (inactive)
2,O=c1c(Cl)c(Cl)oc(Cl)c1Cl,88% (active)
3,O=c1nc(-c2ccccc2)cc(-c2ccccc2O)[nH]1,30.4% (inactive)
4,O=C(Cc1nc2ccccc2s1)C(=O)Nc1ccc(Cl)cc1,17.5% (inactive)
5,c1ccc(OCC2c3ccccc3Nc3ccccc32)cc1,26.9% (inactive)
6,CCN(C(=O)C(F)(F)F)c1ccc2c(c1)C(=O)c1ccccc1-2,42.6% (inactive)
7,Cc1cc2oc3c(ccc(=O)n3C)c(=O)c2c(C)c1Cl,54.8% (inactive)
8,O=C(CC(O)(C(F)(F)F)C(F)(F)F)C(c1ccccc1)C(O)(C(F)(F)F)C(F)(F)F (stereo not drawn),84.2% (active)
9,O=S(=O)(Sc1ccccc1)C(c1ccccc1)c1ccccc1,14.1% (inactive)
10,COc1ccc2c3c(ccc2c1)NC(C(=O)O)CC3 (stereo not drawn),36% (inactive)
11,N#CSc1ccc2nc(NCO)sc2c1,99.3% (active)
12,CC(CN(C)C)C(=O)c1cn(C)c2ccccc12 (stereo not drawn),30.3% (inactive)
13,Cc1cc(Cl)nc2ccc(Cc3ccc4nc(Cl)cc(C)c4c3)cc12,-19.6% (inactive)
14,COc1ccc2c(c1)CN([C@@H](C)[C@H]1CC[C@H]3[C@@H]4CC[C@H]5C[C@@H](O)CC[C@]5(C)[C@H]4CC[C@]13C)CO2,99.2% (active)
15,FC(F)(F)c1nc(Cl)nc2nc[nH]c12,-31.4% (inactive)
16,CC(C)C1COC(c2ccc3ccccc3c2-c2c(O[Si](C)(C)C(C)(C)C)ccc3ccccc23)=N1 (stereo not drawn),92.8% (active)
17,COc1cc2c(c(C3C(=O)N(C)c4ccc(Br)cc43)c1OC)OCO2 (stereo not drawn),11.3% (inactive)
18,c1ccc2c3[nH]c(c2c1)=Nc1ccc(cc1)-c1nc2ccc(cc2o1)N=c1[nH]c(c2ccccc12)=Nc1ccc2nc(oc2c1)-c1ccc(cc1)N=3,82.7% (active)
19,c1ccc2nc3ccccc3nc2c1,28.4% (inactive)

# Assay: NCI Yeast Anticancer Drug Screen. Data for the cln2 rad14 strain (AID 165);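 also: 0% = growth equal to vehicle treated cultures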
# Conditions: S. cerevisiae cln2 rad14 strain, at 5.0 µM (retest, dose inferred, filed as 0.5), active compounds read high
# Method in brief: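 Compounds are applied to the cln2 rad14 yeast strain, and growth is then compared with that of vehicle-treated cultures to give inhibition.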
row,Compound,growth inhibition
1,CCOC(=O)C(=N\Nc1cccc(C)c1C)/C(C)=N\NC(N)=S,-6% (inactive)
2,CCN(CC)CCNc1ccc(C)c2oc3ccc(O)cc3c(=O)c12,1% (inactive)
3,O=C1C(C=NC(=S)c2ccccc2)=C(O)c2ccccc21,20% (inactive)
4,CCOC(=O)Cc1csc(/N=C\c2c(O)c3ccccc3oc2=O)n1,26% (inactive)
5,CC(C)(CCCCC(C)(C)NCC1COc2ccccc2O1)NCC1COc2ccccc2O1 (stereo not drawn),0% (inactive)
6,O=C1OC(c2ccc(O)cc2)=C(c2ccccc2)C1c1ccccc1 (stereo not drawn),4% (inactive)
7,O=C(c1ccccc1)C(Br)CCCC(Br)C(=O)c1ccccc1 (stereo not drawn),15% (inactive)
8,CCC(c1ccc(O)cc1)C(O)(CC)c1ccc(O)cc1 (stereo not drawn),-24% (inactive)
9,Cn1cnc2[nH]c(Cl)nc(=S)c21,-6% (inactive)
10,O=C(NCCN1CCCC1)c1cn2c(ccc3sc4ccccc4c(=O)c32)n1,19% (inactive)
11,CC(C)(C)OC(=O)CNC(=O)C(Cc1ccccc1)NC(=O)C(N)CSC(c1ccccc1)(c1ccccc1)c1ccccc1 (stereo not drawn) (H-Cys(Trt)-Phe-Gly-OtBu; configuration not given here),-5% (inactive)
12,C/C(=N/NC(N)=S)C(CN(C)C)C(C1=C(O)c2ccccc2OC1)c1ccccc1 (stereo not drawn),-1% (inactive)
13,O=C(CC(=O)c1ccccc1)CC(=O)c1ccccc1Br,-3% (inactive)
14,O=C1OC2(c3ccccc31)c1cc(I)c(O)c(I)c1Oc1c2cc(I)c(O)c1I,15% (inactive)
15,Nc1cc(Cl)c2c(c1)Cc1ccccc1-2,-7% (inactive)
16,C1=Cc2ccccc2/C1=C/c1ccccc1,-7% (inactive)
17,Cc1ccc(C2=CC(=O)/C(=C\C(=O)c3ccc(Cl)cc3)O2)cc1,38% (inactive)
18,CC1(c2ccc(S(=O)(=O)c3ccccc3)cc2)OC(=O)C=CC1=O (stereo not drawn),44% (inactive)
19,CCCc1cc(-c2ccc(O)c(CCC)c2)ccc1O,96% (active)
20,CCOC(=O)N1c2ccc3ccccc3c2C=CC1C#N (stereo not drawn),-11% (inactive)

row,Compound,growth inhibition
1,N#CNc1nc(N)c(-c2ccc(Cl)cc2)c(C(=O)Nc2ccc(Cl)c(Cl)c2)n1,-4% (inactive)
2,O=c1c(Cl)c(Cl)oc(Cl)c1Cl,3% (inactive)
3,O=c1nc(-c2ccccc2)cc(-c2ccccc2O)[nH]1,19% (inactive)
4,O=C(Cc1nc2ccccc2s1)C(=O)Nc1ccc(Cl)cc1,2% (inactive)
5,c1ccc(OCC2c3ccccc3Nc3ccccc32)cc1,99% (active)
6,CCN(C(=O)C(F)(F)F)c1ccc2c(c1)C(=O)c1ccccc1-2,0% (inactive)
7,Cc1cc2oc3c(ccc(=O)n3C)c(=O)c2c(C)c1Cl,20% (inactive)
8,O=C(CC(O)(C(F)(F)F)C(F)(F)F)C(c1ccccc1)C(O)(C(F)(F)F)C(F)(F)F (stereo not drawn),13% (inactive)
9,O=S(=O)(Sc1ccccc1)C(c1ccccc1)c1ccccc1,1% (inactive)
10,COc1ccc2c3c(ccc2c1)NC(C(=O)O)CC3 (stereo not drawn),-17% (inactive)
11,N#CSc1ccc2nc(NCO)sc2c1,-9% (inactive)
12,CC(CN(C)C)C(=O)c1cn(C)c2ccccc12 (stereo not drawn),3% (inactive)
13,Cc1cc(Cl)nc2ccc(Cc3ccc4nc(Cl)cc(C)c4c3)cc12,3% (inactive)
14,COc1ccc2c(c1)CN([C@@H](C)[C@H]1CC[C@H]3[C@@H]4CC[C@H]5C[C@@H](O)CC[C@]5(C)[C@H]4CC[C@]13C)CO2,95% (active)
15,FC(F)(F)c1nc(Cl)nc2nc[nH]c12,-3% (inactive)
16,CC(C)C1COC(c2ccc3ccccc3c2-c2c(O[Si](C)(C)C(C)(C)C)ccc3ccccc23)=N1 (stereo not drawn),13% (inactive)
17,COc1cc2c(c(C3C(=O)N(C)c4ccc(Br)cc43)c1OC)OCO2 (stereo not drawn),5% (inactive)
18,c1ccc2c3[nH]c(c2c1)=Nc1ccc(cc1)-c1nc2ccc(cc2o1)N=c1[nH]c(c2ccccc12)=Nc1ccc2nc(oc2c1)-c1ccc(cc1)N=3,17% (inactive)
19,c1ccc2nc3ccccc3nc2c1,2% (inactive)

# From PubChem BioAssay (NCI)
